Screening results deposited in PubChem by several laboratories.
PLC-beta3 inh – inhibitors of human phospholipase C beta3; Q01970; Purified PLC-beta3, fluorogenic substrate, fluorescence; inhibition, % at 12.2 µM; 0.18% of 370,000 active; AID 720704;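 also: 0% = median of compound wells on plate and 100% = full blocker control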
Cardio protect – myocardial damage modulation in H9c2 cells; protection from H2O2 cell death, % at 20 µM; H9c2 cardiomyocytes, H2O2 injury protection, ATPLite, 2 h; AID 588492; 0.63% of 360,000 active;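 active = compounds giving at least 50% protection of heart cells from peroxide-induced death in the single-dose screen, raw or plate-pattern-corrected value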;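 also: 0% = DMSO wells with peroxide and 100% = DMSO wells without peroxide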
FAS-TE inh – blocks the thioesterase domain of human fatty acid synthase; P49327; recombinant FAS-TE, OMFH fluorogenic substrate, fluorescence endpoint; inhibition, % at 15 µM; 0.67% of 360,000 active;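 active = compounds whose normalised, plate-corrected inhibition of enzyme fluorescence in the single-dose primary screen is 50% or more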;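 also: 0% = DMSO with enzyme and 100% = substrate without enzyme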
Target sequence (P49327 whole entry, looked up, the tested form may be a part): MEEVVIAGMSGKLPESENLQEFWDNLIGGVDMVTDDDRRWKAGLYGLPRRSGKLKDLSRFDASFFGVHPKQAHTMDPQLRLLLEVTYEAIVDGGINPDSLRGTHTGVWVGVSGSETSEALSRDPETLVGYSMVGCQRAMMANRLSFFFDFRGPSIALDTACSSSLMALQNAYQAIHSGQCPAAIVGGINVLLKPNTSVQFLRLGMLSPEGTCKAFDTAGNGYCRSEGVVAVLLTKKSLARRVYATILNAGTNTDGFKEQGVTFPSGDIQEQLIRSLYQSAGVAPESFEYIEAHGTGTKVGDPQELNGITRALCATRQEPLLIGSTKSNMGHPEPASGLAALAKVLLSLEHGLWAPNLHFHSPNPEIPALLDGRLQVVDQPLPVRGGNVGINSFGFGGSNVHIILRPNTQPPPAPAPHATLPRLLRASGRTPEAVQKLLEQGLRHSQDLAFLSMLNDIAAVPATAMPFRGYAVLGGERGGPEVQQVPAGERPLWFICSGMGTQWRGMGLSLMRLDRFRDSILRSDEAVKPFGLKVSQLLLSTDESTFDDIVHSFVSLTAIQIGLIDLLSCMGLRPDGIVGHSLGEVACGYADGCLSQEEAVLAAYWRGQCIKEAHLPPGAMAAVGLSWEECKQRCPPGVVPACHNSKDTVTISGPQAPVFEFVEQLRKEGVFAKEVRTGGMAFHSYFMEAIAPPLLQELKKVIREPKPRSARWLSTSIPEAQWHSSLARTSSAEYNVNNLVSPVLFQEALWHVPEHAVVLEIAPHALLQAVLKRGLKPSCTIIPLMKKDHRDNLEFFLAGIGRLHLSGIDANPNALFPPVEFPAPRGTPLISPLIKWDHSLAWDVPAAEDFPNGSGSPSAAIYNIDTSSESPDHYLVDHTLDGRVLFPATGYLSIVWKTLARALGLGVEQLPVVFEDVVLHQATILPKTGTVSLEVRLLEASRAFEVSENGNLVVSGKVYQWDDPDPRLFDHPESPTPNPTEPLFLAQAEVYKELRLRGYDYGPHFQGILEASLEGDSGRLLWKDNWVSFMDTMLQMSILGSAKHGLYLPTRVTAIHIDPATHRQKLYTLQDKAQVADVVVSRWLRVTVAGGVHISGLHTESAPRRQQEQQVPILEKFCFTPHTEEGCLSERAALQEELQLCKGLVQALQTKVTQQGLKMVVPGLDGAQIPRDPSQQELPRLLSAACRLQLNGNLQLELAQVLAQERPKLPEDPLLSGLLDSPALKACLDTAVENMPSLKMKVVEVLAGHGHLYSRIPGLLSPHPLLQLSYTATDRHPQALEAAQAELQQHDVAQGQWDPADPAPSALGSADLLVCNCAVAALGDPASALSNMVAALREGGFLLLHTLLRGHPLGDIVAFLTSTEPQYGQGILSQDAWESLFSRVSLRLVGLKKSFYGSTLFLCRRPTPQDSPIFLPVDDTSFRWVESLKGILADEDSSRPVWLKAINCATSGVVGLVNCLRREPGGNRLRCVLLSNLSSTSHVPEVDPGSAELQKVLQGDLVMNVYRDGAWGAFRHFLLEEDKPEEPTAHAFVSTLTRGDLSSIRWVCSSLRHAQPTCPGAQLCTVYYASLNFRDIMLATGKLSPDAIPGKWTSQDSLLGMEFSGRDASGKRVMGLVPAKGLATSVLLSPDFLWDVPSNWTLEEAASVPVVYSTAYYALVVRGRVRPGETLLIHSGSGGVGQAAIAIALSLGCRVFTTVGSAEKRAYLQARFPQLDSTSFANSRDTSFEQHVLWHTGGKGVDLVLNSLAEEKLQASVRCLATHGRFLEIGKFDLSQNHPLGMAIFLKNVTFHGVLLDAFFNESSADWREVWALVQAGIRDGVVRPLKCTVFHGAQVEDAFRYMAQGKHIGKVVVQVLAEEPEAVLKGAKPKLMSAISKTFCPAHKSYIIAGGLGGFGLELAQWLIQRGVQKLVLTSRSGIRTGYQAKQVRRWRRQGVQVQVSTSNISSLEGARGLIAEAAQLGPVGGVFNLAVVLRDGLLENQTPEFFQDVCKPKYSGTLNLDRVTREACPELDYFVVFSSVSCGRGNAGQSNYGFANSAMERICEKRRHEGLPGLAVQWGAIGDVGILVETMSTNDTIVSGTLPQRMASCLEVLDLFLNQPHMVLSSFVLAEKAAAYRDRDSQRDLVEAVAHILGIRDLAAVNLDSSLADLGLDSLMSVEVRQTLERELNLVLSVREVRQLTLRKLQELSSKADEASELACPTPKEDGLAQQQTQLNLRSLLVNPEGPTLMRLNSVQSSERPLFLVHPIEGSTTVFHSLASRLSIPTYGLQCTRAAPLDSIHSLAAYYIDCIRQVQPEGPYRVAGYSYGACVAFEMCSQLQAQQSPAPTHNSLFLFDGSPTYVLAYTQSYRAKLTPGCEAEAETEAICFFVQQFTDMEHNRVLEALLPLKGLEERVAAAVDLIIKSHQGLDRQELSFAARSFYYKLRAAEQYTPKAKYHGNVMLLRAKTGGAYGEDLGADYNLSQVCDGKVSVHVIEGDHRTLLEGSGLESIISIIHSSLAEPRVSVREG
PLC-gamma1 inh – blocks human PLC-gamma1 enzyme activity; P19174; purified PLC-gamma1, fluorogenic substrate, fluorescence; inhibition, % at 12.2 µM; 0.84% of 370,000 active; in the data active = inhibition above about 9.5%
PLCg1 ctr – PLC-gamma1 inhibition, counter-screen for PLC-beta3 hits. inhibition, % at 12.3 µM. shares compounds with PLC-gamma1 inh. AID 743258. 3.1% of 3,300 active. purified PLC-gamma1, fluorogenic substrate, fluorescence; in the data active = inhibition above about 9.5%
PLCb3 confirm – human PLC-beta3 inhibition, confirmation. shares compounds with PLC-gamma1 inh. inhibition, % at 12.3 µM. AID 743261. purified PLC-beta3, fluorogenic substrate fluorescence. 1% of 3,300 active
* marks the source's active call; other numbers are inactive results; . = not tested or not shown. In the library only some 2.2% were active in any assay of this set; here they are far more common. Rule as the data show it, unless noted: active = inhibition above about 11%; inactive = the rest.

SMILES	PLC-beta3 inh	Cardio protect	FAS-TE inh	PLC-gamma1 inh	PLCg1 ctr	PLCb3 confirm
CCC(C)(C)C1CCC(NC(=O)c2ccc(S(=O)(=O)N3CCOCC3)cc2)CC1 (stereo unspecified)	-5	-17	25	-3	.	.
N#Cc1cc(-c2ccccc2)nc(NN)n1	-5	17	0	-1	.	.
CC(=O)NC1C(OCCOc2ccc(Cl)cc2C)OC(CO)C(O)C1O (stereo unspecified)	-4	1	-6	-1	.	.
O=C1CC(N2CCN(c3ccc(F)cc3)CC2)C(=O)N1Cc1ccccc1 (stereo unspecified)	1	0	4	-2	.	.
C/C(=N\Nc1nc(-c2cc(C)ccc2C)cs1)c1cc2ccccc2oc1=O	4	3	-10	10*	-19	-20
Cc1cc(Cl)ccc1OCC(=O)N1CCCN(C(=O)COc2ccc(Cl)cc2C)CC1	4	4	43	10*	-9	-4
Cc1ccccc1OCC(=O)Nc1c2c(nn1C(C)(C)C)CS(=O)(=O)C2	-6	9	-5	0	.	.
COc1ccccc1-c1cnnc(N/N=C/c2ccc(-c3cccc(Br)c3)o2)n1	1	42	36	12*	8	5
CCOC1=C2CN(S(=O)(=O)c3ccccc3)[C@@H](c3ccccc3)C[C@H]2[C@H]2C(=O)N(c3ccccc3)C(=O)[C@H]2C1	-23	.	.	-14	.	.
O=C1NC(c2ccccc2)=NC1(NS(=O)(=O)c1ccccc1)C(F)(F)F (stereo unspecified)	11*	0	-9	3	-2	1
C=CCN=C1NC(c2cccc(Cl)c2)C(C(=O)OC)=C(C)N1Cc1cccc(C(F)(F)F)c1 (stereo unspecified)	12*	.	.	9	-11	-7
COc1ccc(N2CCN(Cc3nc4c(c(=O)n(C)c(=O)n4C)n3CCc3ccccc3)CC2)cc1	6	7	20	13*	8	0
CN(C)S(=O)(=O)c1ccc(N2CCCC2)c(C(=O)OCC(=O)NC2(C#N)CCCCC2)c1	.	2	2	.	.	.
Cc1ccc(C(C(=O)NCc2ccc(F)cc2)N(Cc2ccco2)C(=O)c2snc(C(N)=O)c2N)o1 (stereo unspecified)	-51	40	14	-29	.	.
O=S1(=O)N=C2CCCCCN2C(c2ccc(Br)cc2)N1 (stereo unspecified)	-34	-10	-6	-11	.	.
O=C(C[C@@H]1C/C=C\CCC(=O)OC[C@@H]2CCCN2C1=O)N[C@@H](CO)Cc1ccccc1	12*	5	-7	13*	6	1
C=CCn1c(N2CCCC2)nc2c1c(=O)n(C)c(=O)n2C	-1	4	-4	9.7*	3	2
COC(=O)C1=C(C)N(Cc2ccccc2C(F)(F)F)C(=NCc2ccc3c(c2)OCO3)NC1c1cccc(Cl)c1 (stereo unspecified)	3	.	.	12*	-2	-4
O=C1c2ccccc2C(=O)N1CCCCN(C(=O)c1ccc([N+](=O)[O-])cc1)c1ccc(Cl)cc1	3	-2	-45	12*	4	2
COc1ccc(/C=N/NC(=S)Nc2ccccc2)cc1COc1ccc(F)cc1	16*	-2	-6	11*	-11	-10
O=C(N/N=C/c1cc([N+](=O)[O-])ccc1N1CCCCCC1)c1ccccn1	-1	10	47	1	.	.
CCN(CC)C(=O)c1nc[nH]c1C(=O)N(CC)CC	7	4	-11	14*	0	0
Cc1nn(CC(=O)N2CCCC2)c(=O)c2nn(-c3ccccc3)c(C)c12	12*	4	-6	3	-4	1
Cc1ccc2c(c1)C1CS(=O)(=O)N(CC(C)C)CN1C2 (stereo unspecified)	-7	.	.	-9	.	.
Cc1ccc(S(=O)(=O)N(C)[C@H]2C[C@H]3c4cc(N5CCOCC5)ccc4CCN3C[C@H]2[C@H](C)O)cc1	-3	.	.	-6	.	.
SMILES	PLC-beta3 inh	Cardio protect	FAS-TE inh	PLC-gamma1 inh	PLCg1 ctr	PLCb3 confirm
CCCCn1c(-c2nonc2NC(=O)c2ccccc2Cl)nc2ccccc21	-4	-12	24	12*	-10	-7
O=C(O)c1ccc2c(c1)C(=O)/C(=C\c1ccco1)C2=O	5	7	-5	36*	23*	-9
CC(C)C[C@@H]1COc2cccc(NC3CC3)c2S(=O)(=O)N1	0	.	.	0	.	.
COC(=O)/C(C#N)=C/c1c(N2CCN(Cc3ccc4c(c3)OCO4)CC2)nc2c(C)cccn2c1=O	-3	1	-6	2	.	.
Cc1ccc(-n2nnnc2SCC(=O)NCC2(N3CCOCC3)CCCCC2)cc1	-10	2	0	9.7*	-8	-1
Cc1noc(C)c1COc1ccccc1C(=O)NNC(=O)c1ccccc1	9	0	-1	11*	-1	1
CCCC(=O)NNC(=O)CCC(=O)Nc1ccccc1Cl	0	4	-7	10*	-4	-2
COC[C@H]1O[C@]2(c3ccccc3)CO[C@H]1[C@@H](/C=C/c1ccccc1)C2	-2	.	.	2	.	.
O=C(C[C@@H]1C/C=C\C[C@H](Cc2ccc(F)cc2)C(=O)OC[C@H]2CCCN2C1=O)NCCO	3	14	-13	10*	-8	-2
CC(C)Cc1cc(C(=O)Nc2cc(C(F)(F)F)ccc2Cl)no1	3	-3	17	12*	-6	-4
COc1cc(CNc2ncnc3c2ncn3[C@H]2CN(Cc3cccc(C(F)(F)F)c3)C[C@@H](CO)O2)cc(OC)c1OC	3	-14	3	9.6*	-2	2
COCc1cc(C)nc(SCC[N+](C)(C)CC(=O)c2ccc(Br)cc2)c1C#N	-3	6	38	0	.	.
Nc1cc(=O)[nH]c(SCc2cccc(Cl)c2)n1	10	3	3	10*	2	3
CCOc1cc(C)c(Cl)cc1S(=O)(=O)NC1CC(C)(C)NC(C)(C)C1	6	6	4	10*	-8	-4
O=C(C[C@@H]1C/C=C\C[C@@H](Cc2ccc(F)cc2)C(=O)OC[C@H]2CCCN2C1=O)NCCO	-3	19	-11	0	.	.
O=C1CCCC[C@@H](O)[C@H](O)C[C@H](c2ccccc2)O1	-1	.	-11	-1	.	.
COC(=O)C1=C(C)N(C)C(=NCc2ccc3c(c2)OCO3)NC1c1cccc(F)c1 (stereo unspecified)	6	.	.	3	.	.
Cc1ccccc1CN1CCCCC(NC(=O)c2ccccc2)C1=O (stereo unspecified)	0	.	.	2	.	.
CCOC(=O)C1=C(C)OC2(O)c3ccccc3C(=O)C12O (stereo unspecified)	2	3	4	10*	-2	-4
Cc1cccc(CS(=O)(=O)Cc2ccc(C(=O)O)o2)c1	3	11	-7	11*	-6	0
CCNC(=O)C1(C)CCN(C(=O)c2ccc(OC)c(OC)c2)C1 (stereo unspecified)	7	1	-5	9.7*	-8	-1
Cc1cc(OC[C@@H](O)CN2CCC(C(O)(c3ccccc3)c3ccccc3)CC2)ccc1Br	-2	.	.	2	.	.
CCCCN(C)CCCNC(=O)C1(O)c2ccccc2NC(=O)N1c1ccc(Cl)cc1 (stereo unspecified)	4	2	-9	12*	-5	-7
